For some assays here: Potency and affinity values are given separately.
What was measured:
Parameters in all cases: scale not given: direction of the effect not stated beside the values
[1] = target: Protein translocase subunit SecA (Escherichia coli (strain K12)) (UniProt P10408); test: Assay to Identify E. coli SecA ATPase Inhibitors; assay type: functional; conditions: 30 µM
[2] = target: T1, Ubiquitin-activating enzyme e1, putative (Leishmania donovani (strain BPK282A1)) (UniProt E9BSI1); test: Leishmania donovani Ubiquitin Activating Enzyme (LdE1); assay type: functional; conditions: 30 µM
T1 sequence (whole entry): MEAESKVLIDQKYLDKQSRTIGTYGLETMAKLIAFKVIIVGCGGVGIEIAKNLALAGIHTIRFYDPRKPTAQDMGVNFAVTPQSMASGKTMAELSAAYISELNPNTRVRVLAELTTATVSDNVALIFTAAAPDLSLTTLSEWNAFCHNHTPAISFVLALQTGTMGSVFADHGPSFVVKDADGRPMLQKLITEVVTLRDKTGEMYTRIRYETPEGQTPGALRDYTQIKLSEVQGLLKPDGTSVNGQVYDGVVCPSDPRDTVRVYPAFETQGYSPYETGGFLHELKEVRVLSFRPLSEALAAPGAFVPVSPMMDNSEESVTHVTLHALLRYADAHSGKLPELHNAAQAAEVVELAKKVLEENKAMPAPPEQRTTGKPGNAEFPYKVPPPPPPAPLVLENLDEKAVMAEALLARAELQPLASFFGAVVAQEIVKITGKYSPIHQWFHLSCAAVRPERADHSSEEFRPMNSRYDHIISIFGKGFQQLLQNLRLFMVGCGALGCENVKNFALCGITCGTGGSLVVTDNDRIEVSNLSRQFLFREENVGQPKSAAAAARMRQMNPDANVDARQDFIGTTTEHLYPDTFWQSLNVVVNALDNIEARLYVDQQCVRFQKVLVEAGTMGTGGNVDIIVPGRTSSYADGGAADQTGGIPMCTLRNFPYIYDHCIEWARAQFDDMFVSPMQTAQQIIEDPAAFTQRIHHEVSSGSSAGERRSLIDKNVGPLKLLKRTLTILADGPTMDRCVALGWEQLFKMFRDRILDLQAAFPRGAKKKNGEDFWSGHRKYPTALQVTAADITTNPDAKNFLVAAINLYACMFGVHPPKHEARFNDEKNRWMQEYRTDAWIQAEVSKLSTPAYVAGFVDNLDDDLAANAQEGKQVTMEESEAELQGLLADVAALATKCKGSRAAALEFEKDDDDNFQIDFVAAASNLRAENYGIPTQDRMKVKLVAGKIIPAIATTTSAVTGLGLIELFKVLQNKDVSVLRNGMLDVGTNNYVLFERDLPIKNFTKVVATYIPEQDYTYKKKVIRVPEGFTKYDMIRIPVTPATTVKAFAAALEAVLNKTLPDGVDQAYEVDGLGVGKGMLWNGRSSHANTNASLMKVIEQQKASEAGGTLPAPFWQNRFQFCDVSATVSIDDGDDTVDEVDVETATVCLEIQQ

[3] = target: AMP-activated protein kinase, AMPK (Homo sapiens) (UniProt P54646+O43741+P54619+Q9UGJ0+Q9Y478+Q13131+Q9UGI9); test: AMP-dependent Kinase enzyme assay. An in vitro enzyme assay that detects ADP turnover that is directly proportional to AMPK activity. This uses naive AMPK that is activated during the assay with MK-8722; assay type: functional; conditions: 30 µM
[4] = target: Sialic acid-binding Ig-like lectin 9 (Homo sapiens) (UniProt Q9Y336); test: Hs-Siglec9 ALPHAscreen SOP 20170721; conditions: 10 µM
Sequence of Sialic acid-binding Ig-like lectin 9 (Homo sapiens) (Q9Y336 whole entry): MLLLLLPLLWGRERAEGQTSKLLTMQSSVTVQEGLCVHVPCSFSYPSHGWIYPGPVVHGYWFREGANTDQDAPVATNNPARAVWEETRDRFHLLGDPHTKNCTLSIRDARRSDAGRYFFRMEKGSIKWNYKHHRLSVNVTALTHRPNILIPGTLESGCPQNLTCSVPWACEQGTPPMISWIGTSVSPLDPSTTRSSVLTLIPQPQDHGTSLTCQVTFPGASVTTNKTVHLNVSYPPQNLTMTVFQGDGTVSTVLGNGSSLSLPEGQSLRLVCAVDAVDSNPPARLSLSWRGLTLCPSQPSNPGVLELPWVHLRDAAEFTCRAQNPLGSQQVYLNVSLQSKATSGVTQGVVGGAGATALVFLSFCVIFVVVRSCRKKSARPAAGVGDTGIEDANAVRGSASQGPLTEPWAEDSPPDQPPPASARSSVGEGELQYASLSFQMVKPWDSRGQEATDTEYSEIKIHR

Trypanosoma cruzi = test: Trypanosoma cruzi phosphomannomutase and mannose-1-phosphate guanylyltransferase assay; assay type: functional; conditions: 10 µM
[5] = target: T2, Arginase-2, mitochondrial (Homo sapiens) (UniProt P78540); test: in vitro enzyme assay to detect the production of urea directly proportional to the activity of Arginase II; assay type: functional; conditions: 33.3 µM; further: in the data most compounds retested in dose-response had high values
T2 sequence (whole entry): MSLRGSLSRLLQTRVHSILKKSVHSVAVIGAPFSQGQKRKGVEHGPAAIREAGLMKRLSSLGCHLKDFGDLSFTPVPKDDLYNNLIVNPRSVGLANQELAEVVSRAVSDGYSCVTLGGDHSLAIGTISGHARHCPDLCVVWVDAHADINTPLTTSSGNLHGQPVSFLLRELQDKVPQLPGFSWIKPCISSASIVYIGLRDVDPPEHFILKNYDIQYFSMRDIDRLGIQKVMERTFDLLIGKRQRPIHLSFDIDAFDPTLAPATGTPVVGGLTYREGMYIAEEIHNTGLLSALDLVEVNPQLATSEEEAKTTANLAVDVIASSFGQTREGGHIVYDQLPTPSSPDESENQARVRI

[6] = target: T3, Proteasome subunit beta (Trypanosoma cruzi) (UniProt O96673); test: Trypanosoma cruzi proteasome chymotrypsin-like activity (TcProtChymo) assay.; further: in the data most compounds retested in dose-response had high values; assay type: functional; conditions: 9.37 µM
T3 sequence (whole entry): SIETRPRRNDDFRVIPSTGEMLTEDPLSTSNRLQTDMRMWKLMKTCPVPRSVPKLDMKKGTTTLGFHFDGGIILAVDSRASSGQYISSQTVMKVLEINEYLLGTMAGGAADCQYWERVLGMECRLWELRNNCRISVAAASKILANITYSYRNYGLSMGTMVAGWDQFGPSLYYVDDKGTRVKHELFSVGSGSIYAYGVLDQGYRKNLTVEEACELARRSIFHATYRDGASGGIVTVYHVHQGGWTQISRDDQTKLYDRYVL

Homo sapiens = species on record: Homo sapiens; test: To identify inhibition of the IFN signalling (Jak-Stat) pathway via expression of an eGFP reporter gene under the control of an IFN-stimulated response element (ISRE) containing MxA promoter.; assay type: functional; conditions: 30 µM
[7] = target: T4, Tyrosyl-tRNA synthetase, putative (Trypanosoma cruzi (strain CL Brener)) (UniProt Q4DSP6); test: Trypanosoma cruzi tyrosyl tRNA synthetase (TcYRS) _High Tyrosine SOP; assay type: functional; conditions: 30 µM; further: in the data most compounds retested in dose-response had high values
T4 sequence (whole entry): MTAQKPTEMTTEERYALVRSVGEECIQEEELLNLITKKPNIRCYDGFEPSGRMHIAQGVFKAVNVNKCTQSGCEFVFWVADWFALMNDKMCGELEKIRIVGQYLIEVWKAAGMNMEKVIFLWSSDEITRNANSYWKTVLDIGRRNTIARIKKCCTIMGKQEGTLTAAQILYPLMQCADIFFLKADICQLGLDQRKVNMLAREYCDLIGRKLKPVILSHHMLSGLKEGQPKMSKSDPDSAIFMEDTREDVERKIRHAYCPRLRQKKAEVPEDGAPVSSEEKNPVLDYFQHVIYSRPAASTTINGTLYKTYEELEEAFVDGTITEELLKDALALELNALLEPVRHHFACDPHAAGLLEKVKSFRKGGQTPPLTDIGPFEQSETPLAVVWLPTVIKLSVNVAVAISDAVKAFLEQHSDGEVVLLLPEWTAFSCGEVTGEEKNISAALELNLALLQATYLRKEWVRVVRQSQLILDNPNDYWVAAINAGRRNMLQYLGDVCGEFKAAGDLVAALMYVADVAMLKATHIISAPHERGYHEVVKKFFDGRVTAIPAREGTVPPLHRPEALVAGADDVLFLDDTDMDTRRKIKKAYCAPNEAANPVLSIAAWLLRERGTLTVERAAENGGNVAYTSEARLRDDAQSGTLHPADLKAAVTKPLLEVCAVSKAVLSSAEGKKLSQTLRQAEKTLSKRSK

[8] = target: T4, Tyrosyl-tRNA synthetase, putative (Trypanosoma cruzi (strain CL Brener)); test: Trypanosoma cruzi tyrosyl tRNA synthetase (TcYRS) SOP; assay type: functional; conditions: 30 µM
[9] = target: Chromo domain-containing protein 1 (Saccharomyces cerevisiae (strain ATCC 204508 / S288c) (Baker's yeast)) (UniProt P32657); test: ScCHD-1 Enzyme Inhibition Assay; assay type: functional; conditions: 30 µM; further: in the data most compounds retested in dose-response had high values
Sequence of Chromo domain-containing protein 1 (Saccharomyces cerevisiae (strain ATCC 204508 / S288c) (Baker's yeast)) (P32657 whole entry, the tested form may be a part): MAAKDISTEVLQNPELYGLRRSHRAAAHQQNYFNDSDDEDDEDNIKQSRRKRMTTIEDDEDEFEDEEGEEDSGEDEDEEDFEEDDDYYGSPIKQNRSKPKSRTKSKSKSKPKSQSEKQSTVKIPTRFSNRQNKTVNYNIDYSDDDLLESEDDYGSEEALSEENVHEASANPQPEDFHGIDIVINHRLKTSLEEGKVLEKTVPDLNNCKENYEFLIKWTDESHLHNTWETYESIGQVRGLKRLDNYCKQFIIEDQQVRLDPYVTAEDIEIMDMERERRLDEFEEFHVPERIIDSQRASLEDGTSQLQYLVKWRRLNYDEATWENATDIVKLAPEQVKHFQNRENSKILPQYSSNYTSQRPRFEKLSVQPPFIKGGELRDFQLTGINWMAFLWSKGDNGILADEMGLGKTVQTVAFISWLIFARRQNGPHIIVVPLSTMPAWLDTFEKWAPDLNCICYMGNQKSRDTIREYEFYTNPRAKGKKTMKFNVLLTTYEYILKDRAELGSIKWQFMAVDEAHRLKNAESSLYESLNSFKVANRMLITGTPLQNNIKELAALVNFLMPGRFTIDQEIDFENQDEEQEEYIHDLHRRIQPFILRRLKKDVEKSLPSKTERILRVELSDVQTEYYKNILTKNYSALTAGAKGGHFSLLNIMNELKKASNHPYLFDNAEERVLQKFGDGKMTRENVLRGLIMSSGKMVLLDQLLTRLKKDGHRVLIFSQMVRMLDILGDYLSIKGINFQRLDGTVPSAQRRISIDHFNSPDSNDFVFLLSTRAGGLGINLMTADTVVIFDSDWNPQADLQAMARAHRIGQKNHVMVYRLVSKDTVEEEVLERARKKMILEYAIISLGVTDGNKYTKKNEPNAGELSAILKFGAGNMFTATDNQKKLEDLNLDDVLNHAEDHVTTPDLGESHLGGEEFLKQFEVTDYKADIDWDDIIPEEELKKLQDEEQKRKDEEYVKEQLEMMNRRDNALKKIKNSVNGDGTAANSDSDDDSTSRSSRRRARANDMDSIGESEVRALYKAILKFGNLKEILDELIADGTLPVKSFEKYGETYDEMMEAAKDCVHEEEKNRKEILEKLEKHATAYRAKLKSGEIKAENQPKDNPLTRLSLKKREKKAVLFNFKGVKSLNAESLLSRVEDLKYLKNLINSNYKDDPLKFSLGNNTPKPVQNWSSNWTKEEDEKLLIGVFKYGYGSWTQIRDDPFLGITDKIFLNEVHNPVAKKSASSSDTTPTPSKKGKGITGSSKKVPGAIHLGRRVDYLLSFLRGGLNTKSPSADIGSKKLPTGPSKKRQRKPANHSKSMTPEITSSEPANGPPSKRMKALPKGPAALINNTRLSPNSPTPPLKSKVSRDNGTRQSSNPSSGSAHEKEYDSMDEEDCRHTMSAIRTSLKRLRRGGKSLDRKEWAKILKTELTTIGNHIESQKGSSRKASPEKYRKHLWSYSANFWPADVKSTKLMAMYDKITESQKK

Sequence of Protein translocase subunit SecA (Escherichia coli (strain K12)) (P10408 whole entry): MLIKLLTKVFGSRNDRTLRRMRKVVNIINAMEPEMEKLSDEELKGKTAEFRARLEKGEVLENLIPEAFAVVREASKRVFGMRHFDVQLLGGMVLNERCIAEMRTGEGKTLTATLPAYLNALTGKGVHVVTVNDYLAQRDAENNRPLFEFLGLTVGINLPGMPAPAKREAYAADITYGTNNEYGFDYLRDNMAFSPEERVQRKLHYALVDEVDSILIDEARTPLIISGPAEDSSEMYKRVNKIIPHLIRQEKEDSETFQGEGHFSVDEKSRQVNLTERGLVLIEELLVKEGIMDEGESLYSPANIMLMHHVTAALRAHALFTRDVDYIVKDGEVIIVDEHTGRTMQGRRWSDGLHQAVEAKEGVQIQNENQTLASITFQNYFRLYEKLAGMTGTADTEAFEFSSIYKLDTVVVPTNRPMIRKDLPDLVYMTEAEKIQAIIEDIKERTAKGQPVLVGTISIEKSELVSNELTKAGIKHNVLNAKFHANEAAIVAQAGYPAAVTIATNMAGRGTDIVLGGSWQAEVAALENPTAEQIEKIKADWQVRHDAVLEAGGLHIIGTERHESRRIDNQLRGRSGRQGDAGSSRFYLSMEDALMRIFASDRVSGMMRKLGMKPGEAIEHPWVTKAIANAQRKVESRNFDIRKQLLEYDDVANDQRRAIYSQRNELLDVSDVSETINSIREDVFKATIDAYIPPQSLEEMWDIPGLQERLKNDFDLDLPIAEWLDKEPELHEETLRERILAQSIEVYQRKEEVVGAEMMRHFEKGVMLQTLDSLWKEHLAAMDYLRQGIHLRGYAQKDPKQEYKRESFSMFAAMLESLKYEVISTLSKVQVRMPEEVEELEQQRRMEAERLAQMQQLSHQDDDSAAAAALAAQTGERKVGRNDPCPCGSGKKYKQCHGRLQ

| SMILES | Percent Effect [1] [%] | Percent Effect [2] [%] | Percent Effect [3] [%] | Percent Effect [4] [%] | Percent Effect (Trypanosoma cruzi) [%] | Percent Effect [5] [%] | Percent Effect [6] [%] | Percent Effect (Homo sapiens) [%] | Percent Effect [7] [%] | Percent Effect [8] [%] | Percent Effect [9] [%] |
| --- | --- | --- | --- | --- | --- | --- | --- | --- | --- | --- | --- |
| CC(Cc1ccco1)NC(=O)Nc1ccc(S(C)(=O)=O)nc1 (stereo unspecified) | -4.47 | 18.4 | -6.45 | -1.24 | 4.13 | -0.383 | 9.52 | 21.8 | 9.31 | 19.5 | -12.4 |
| CCc1nc(C2CCCN(C(=O)c3cn(C)nc3C)C2)no1 (stereo unspecified) | -2.94 | 5.41 | -8.22 | 13.8 | 7.89 | 0.185 | 5.57 | 9 | 3.96 | 13.4 | 65.5 |
| O=C(CCc1cnn(-c2ccccc2)c1)N1CCCC(n2cccn2)C1 (stereo unspecified) | -2.31 | 10.5 | 2.58 | 12.9 | 3.38 | 4.98 | 0.668 | 14.7 | 8.33 | 17.1 | -11.6 |
| Cn1ccc(C(=O)N2CCN(CCc3ccccc3)CC2)cc1=O | -5.05 | 11.4 | 1.25 | -2.05 | -1.74 | 3.23 | 13 | 6.37 | 12.5 | 17.7 | -7.93 |
| O=C(Cc1ccccc1)N1CCC2(CC(=O)N(c3cccc(F)c3)C2)C1 (stereo unspecified) | -5.5 | 2.7 | -5.09 | -3.6 | -1.86 | 1.74 | 6.09 | -6.6 | 3.23 | 3.7 | 2.85 |
| Cc1ccsc1C(=O)N1C[C@@H]2CN(Cc3ccoc3)CCO[C@@H]2C1 | 1.09 | 18.9 | 1.36 | -11.6 | 5.18 | 9.87 | 12.7 | -6.4 | 6.49 | 15.4 | -1.54 |
| COc1cccc(C(=O)NS(=O)(=O)c2cccc(C#N)c2)c1OC | -5.72 | 10.8 | -6.64 | 1.98 | 1.58 | 2.4 | -0.539 | 0.367 | 1.98 | 13.4 | 3.98 |
| Cc1nc(NC2CCCC2)cc(C2CCN2C(=O)c2ccccc2)n1 (stereo unspecified) | -6.88 | 4.05 | 3.55 | 0.412 | 3.16 | -1.62 | 6.08 | -2.7 | 1.07 | 3.9 | -22.1 |
| Cc1cnn(CC2CCCCN2Cc2nnc(C3CC3)n2C)c1 (stereo unspecified) | -1.18 | -1.27 | 5 | -0.259 | 5.85 | 0.215 | 8.75 | -10.1 | 3.12 | 5.06 | -2.78 |
| CC(C)C(C)NC(=O)Nc1ccccc1CN1CCOCC1 (stereo unspecified) | -7.45 | 2.7 | 0.895 | 4.22 | 1.47 | 2.23 | 2.66 | -10.3 | 6.45 | 11.1 | -3.52 |
| O=c1cc2c(nn1CN1CCOCC1)CCC2 | -2.09 | 14.7 | -2.08 | -0.0396 | -0.786 | -6.87 | 11.3 | 14.3 | 6.35 | 15.4 | -8.17 |
| CCC1CN(C(=O)c2ccc(=O)[nH]c2)CCC(=O)N1Cc1ccccc1 (stereo unspecified) | -1.75 | 4.17 | -3.51 | -12.5 | -3.21 | 3.09 | 14 | 14.1 | 0 | 2.56 | -2.44 |
| COC[C@@]12CCO[C@@H]1CCN(C(=O)COc1ccccc1OC)C2 | 0.312 | 8.22 | -2.94 | 5.31 | -4.76 | -2.4 | 17.2 | 3.04 | 5.21 | 11.1 | -3.51 |
| CCn1cc(N2Cc3nc(N4CCOCC4)ncc3C2=O)cn1 | -4.68 | 17.3 | -4.89 | 0.208 | 0.786 | -9.33 | 4.44 | -2.82 | 2.12 | 5.13 | -15.2 |
| O=C(NCCCO)Nc1cccc(Cl)c1F | -3.09 | 12.5 | -6.85 | 11.1 | 4.96 | 11 | 8.25 | -2.91 | 3.16 | 5.13 | -4.47 |
| Clc1ccccc1C1(c2ccnc(-c3ccncc3)n2)CCNCC1 | -0.572 | 7.79 | 3.38 | 10.4 | -2.26 | -8.28 | 17 | 16.3 | 6.45 | 13.6 | 2.54 |

— ChEMBL document CHEMBL3988442, “University of Dundee, Small-Polar-MMV Screening Library” (2021)
